Measured values published in PubChem BioAssay AID1159580 (chemical genetic matrix, 2015).
“And” between values parts separate entries of the source, which are not always exact repeats. Identical values can stand only once. In all, about 5,500 compounds went through this assay and about 2,000 (36%) were called active. Inconclusive results (about 18%) are left out. Rule as the data show it: active = normalized growth mostly below about 0.91 (no sharp cut-off); inconclusive = no clear call, values can overlap the other calls; inactive = mostly above about 0.92. This is one part of the list.

Assay: chemical genetic growth profiling, strain panel (AID 1159580);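 also: tested at 20 µM; growth read once vehicle control cultures reached saturation at 30 °C; 1 = growth at the plate median or of vehicle wells; lower values mean less growth of the strain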
Details: S. cerevisiae deletion strains, growth OD

Measured: normalized growth

NC(=O)c1cccc(N)c1
inactive: locus YAL013W, strain DEP1, stronger effect = lower value 1 and 1.01 | locus YAL021C, strain ccr4, stronger effect = lower value 0.979 | locus YAL026C, strain drs2, stronger effect = lower value 0.97 | locus YAL030W, strain snc1, stronger effect = lower value 0.992 | locus YAL040C, strain CLN3, stronger effect = lower value 1 | locus YBL061C, strain skt5, stronger effect = lower value 0.977 | locus YBR009C, strain hhf1, stronger effect = lower value 0.998 | locus YBR021W, strain FUR4, stronger effect = lower value 0.968 | locus YBR023C, strain chs3, stronger effect = lower value 0.981 | locus YBR171W, strain sec66, stronger effect = lower value 0.962 | locus YBR229C, strain ROT2, stronger effect = lower value 1 | locus YBR231C, strain swc5, stronger effect = lower value 0.967 | locus YBR279W, strain paf1, stronger effect = lower value 0.99 | locus YCL011C, strain gbp2, stronger effect = lower value 0.957 | locus YCL016C, strain dcc1, stronger effect = lower value 0.988 | locus YCL029C, strain bik1, stronger effect = lower value 1 | locus YCL061C, strain MRC1 (second series), stronger effect = lower value 1 | locus YCL069W, strain vba3, stronger effect = lower value 0.962 | locus YCR088W, strain abp1, stronger effect = lower value 0.972 | locus YDL005C, strain med2, stronger effect = lower value 0.969 | locus YDL035C, strain GPR1, stronger effect = lower value 1 | locus YDL040C, strain nat1, stronger effect = lower value 0.988 | locus YDL074C, strain BRE1, stronger effect = lower value 1.01 | locus YDL101C, strain DUN1, stronger effect = lower value 1.01 | locus YDL134C, strain PPH21, stronger effect = lower value 0.999 | locus YDL185W, strain tfp1, stronger effect = lower value 1.01 | locus YDL192W, strain arf1, stronger effect = lower value 0.999 | locus YDR001C, strain nth1, stronger effect = lower value 0.979 | locus YDR069C, strain doa4, stronger effect = lower value 0.966 | locus YDR101C, strain arx1, stronger effect = lower value 0.987 | locus YDR137W, strain rgp1, stronger effect = lower value 0.976 | locus YDR150W, strain NUM1, stronger effect = lower value 1.01 | locus YDR159W, strain sac3, stronger effect = lower value 0.965 | locus YDR162C, strain NBP2, stronger effect = lower value 1 | locus YDR195W, strain ref2 0.958 | locus YDR297W, strain sur2, stronger effect = lower value 0.98 | locus YDR318W, strain mcm21, stronger effect = lower value 0.985 | locus YDR334W, strain swr1, stronger effect = lower value 0.96 | locus YDR335W, strain msn5, stronger effect = lower value 0.97 | locus YDR363W, strain ESC2, stronger effect = lower value 1 | locus YDR388W, stronger effect = lower value 0.993 | locus YDR392W, strain spt3, stronger effect = lower value 0.965 | locus YDR502C, strain sam2, stronger effect = lower value 1.01 | locus YEL003W, strain gim4, stronger effect = lower value 0.979 | locus YEL037C, strain rad23, stronger effect = lower value 0.969 | locus YEL061C, strain CIN8 (second series), stronger effect = lower value 0.954 | locus YEL061C, strain CIN8, stronger effect = lower value 1.01 | locus YER002W, strain NOP16, stronger effect = lower value 1.02 | locus YER015W, strain faa2, stronger effect = lower value 0.983 | locus YER016W, strain bim1, stronger effect = lower value 0.977 | locus YER110C, stronger effect = lower value 0.996 | locus YER111C, strain swi4, stronger effect = lower value 0.966 | locus YER155C, strain BEM2 (second series), stronger effect = lower value 0.965 | locus YER155C, strain BEM2, stronger effect = lower value 0.99 | locus YER167W, strain BCK2, stronger effect = lower value 1 | locus YFR010W, strain ubp6, stronger effect = lower value 0.968 | locus YGL078C, strain dbp3, stronger effect = lower value 1 | locus YGL086W, strain mad1, stronger effect = lower value 0.988 | locus YGL167C, strain pmr1, stronger effect = lower value 0.981 | locus YGL173C, strain kem1, stronger effect = lower value 0.984 | locus YGL227W, strain vid30, stronger effect = lower value 0.966 | locus YGL240W, strain doc1, stronger effect = lower value 0.969 | locus YGL248W, strain PDE1, stronger effect = lower value 1 | locus YGL253W, strain hxk2, stronger effect = lower value 0.963 | locus YGR078C, strain PAC10, stronger effect = lower value 1 and 1.05 | locus YGR135W, strain pre9, stronger effect = lower value 0.986 | locus YGR229C, strain SMI1, stronger effect = lower value 1.01 | locus YGR252W, strain gcn5, stronger effect = lower value 0.978 | locus YHR013C, strain ard1, stronger effect = lower value 0.972 | locus YHR027C, strain rpn1, stronger effect = lower value 0.974 | locus YHR030C, strain SLT2, stronger effect = lower value 1.01 | locus YHR079C, strain IRE1 (second series), stronger effect = lower value 0.994 | locus YHR094C, strain hxt1, stronger effect = lower value 0.998 | locus YHR129C, strain ARP1, stronger effect = lower value 1 | locus YHR142W, strain chs7, stronger effect = lower value 0.968 | locus YHR200W, strain rpn10, stronger effect = lower value 0.993 | locus YIL066C, strain RNR3, stronger effect = lower value 1 | locus YIL073C, strain SPO22, stronger effect = lower value 1.02 | locus YIL125W, strain kgd1, stronger effect = lower value 0.996 | locus YIR030C, strain dcg1, stronger effect = lower value 0.996 | locus YJL092W, strain hpr5, stronger effect = lower value 0.954 | locus YJL095W, strain BCK1 (second series), stronger effect = lower value 0.979 | locus YJL095W, strain BCK1, stronger effect = lower value 1 | locus YJL115W, strain asf1, stronger effect = lower value 0.966 | locus YJL129C, strain trk1, stronger effect = lower value 0.965 | locus YJL134W, strain LCB3, stronger effect = lower value 1 | locus YJL154C, strain vps35, stronger effect = lower value 0.979 | locus YJL164C, strain tpk1, stronger effect = lower value 1 | locus YJL166W, strain qcr8, stronger effect = lower value 1.01 | locus YJL168C, strain set2, stronger effect = lower value 0.99 | locus YJL187C, strain SWE1 (second series), stronger effect = lower value 1.01 | locus YJL187C, strain SWE1, stronger effect = lower value 0.968
